{
  "source": "PubChem BioAssay AID720650",
  "about": "(Broad Institute, 2013)",
  "note": "Activity calls are given as the source filed them. No rule for the calls is given here.",
  "data": [
    {"assay": "Biochemical counterscreen for C difficile toxins, absence of UDPG, inhibitor dose response (AID 720650)", "conditions": "series mostly up to 19.5 µM; activity change, negative = inhibition: at the top concentration", "values": [
      {"smiles": "CCOc1ccccc1/C=C/c1onc(C)c1S(=O)(=O)N1CCC(C(=O)N(CC)CC)CC1", "activity change, negative = inhibition": "-11.7% (inactive)"},
      {"smiles": "Cc1ccc(S(=O)(=O)N2CCCC2C(=O)Nc2ccc(O)cc2)cc1", "note": "(stereo not drawn)", "AC50": "16.6 µM (active)"},
      {"smiles": "COC(=O)[C@H]1C[C@@H]1[C@H](NP(=O)(c1ccccc1)c1ccccc1)c1ccccc1", "activity change, negative = inhibition": "1.05% (inactive)"},
      {"smiles": "O=c1[nH]nc(-c2cc(-c3ccccc3)nc3ccccc23)o1", "activity change, negative = inhibition": "-13.7% (inactive)"},
      {"smiles": "O=C(C[C@@H]1CC[C@H]2[C@@H](COC[C@H](O)CN2C(=O)c2ccccn2)O1)NC1CCC1", "activity change, negative = inhibition": "-6.78% (inactive)"},
      {"smiles": "CN1C=CC(=CC=C2C=CC(=O)C=C2)C=C1", "AC50": "7.43 µM (active)"},
      {"smiles": "CNC(=O)C[C@H]1CC[C@@H]2[C@H](COc3ccc(NS(=O)(=O)c4ccccc4C)cc3C(=O)N2C)O1", "activity change, negative = inhibition": "6.47% [at 21 µM] (inactive)"},
      {"smiles": "O=C(O)c1ccccc1NC(=O)N1C[C@H]2C[C@@H](C1)c1cccc(=O)n1C2", "activity change, negative = inhibition": "-18.8% (inactive)"},
      {"smiles": "CC1CC(=O)N(c2ccc(NCCc3ccc(O)cc3)c([N+](=O)[O-])c2)C1=O", "note": "(stereo not drawn)", "activity change, negative = inhibition": "-3.89% (inactive)"},
      {"smiles": "CC(=O)Oc1ccc2nc(/C=C/c3ccccc3)oc(=O)c2c1", "activity change, negative = inhibition": "-12% (inactive)"},
      {"smiles": "Cc1ccc(C2=NS(=O)(=O)N(C)C(C(=O)NCc3ccc4c(c3)OCO4)=C2)cc1", "activity change, negative = inhibition": "-9.33% (inactive)"},
      {"smiles": "CC12CCC3C(=CCc4cc(O)ccc43)C1CC(=NO)C2O", "note": "(stereo not drawn)", "AC50": "19.4 µM (active)"},
      {"smiles": "O=C(OCn1nnc2ccccc2c1=O)c1cc2ccccc2o1", "activity change, negative = inhibition": "-1.31% (inactive)"},
      {"smiles": "O=C(COc1ccc2ccc(=O)oc2c1)NCCN1CCOCC1", "activity change, negative = inhibition": "-11.5% (inactive)"},
      {"smiles": "COc1ccc(-c2ccc3c(c2)[C@H]2[C@H](CCN2C(=O)Cc2cccnc2)[C@@H](CO)N3C)cc1", "AC50": "14.7 µM (active)"},
      {"smiles": "O=C(C[C@H]1CC[C@@H]2[C@H](COC[C@@H](O)CN2C(=O)Nc2ccc(Cl)c(Cl)c2)O1)NCc1ccncc1", "activity change, negative = inhibition": "-7.89% (inactive)"},
      {"smiles": "CNC(=O)C[C@H]1CC[C@@H]2[C@H](COc3ccc(NC(=O)c4ccc(OC)cc4)cc3C(=O)N2C)O1", "AC50": "> 39 µM (inactive)"},
      {"smiles": "CC(=O)N(c1ccccc1C)S(=O)(=O)c1ccc(Cl)cc1", "activity change, negative = inhibition": "-13.3% (inactive)"},
      {"smiles": "O=C(CSc1cccc2cccnc12)N/N=C/c1ccc(F)cc1", "activity change, negative = inhibition": "-15.4% (inactive)"},
      {"smiles": "CCN(CC)CCCCN1c2ccccc2Sc2ccccc21", "AC50": "7.03 µM (active)"},
      {"smiles": "O=C(NCc1cccnc1)c1cc(C2CCCCN2S(=O)(=O)c2cccc3cccnc23)on1", "note": "(stereo not drawn)", "activity change, negative = inhibition": "-13.3% (inactive)"},
      {"smiles": "CC(OC(=O)c1cccnc1Cl)C(=O)NC1CCCCC1", "note": "(stereo not drawn)", "activity change, negative = inhibition": "9.9% (inactive)"},
      {"smiles": "Cc1cc(-c2ccc(NS(=O)(=O)c3ccccc3)c(C)c2)ccc1NS(=O)(=O)c1ccccc1", "activity change, negative = inhibition": "-6.17% (inactive)"},
      {"smiles": "CCn1c(C)nc2cc(C(=O)N/N=C/c3ccc(O)cc3)ccc21", "AC50": "15.1 µM (active)"},
      {"smiles": "COCC(=O)N1CC[C@@H]2[C@H]1c1cc(-c3cccc(OC)c3)ccc1N(C)[C@H]2CO", "AC50": "8.89 µM (active)"},
      {"smiles": "Cc1ccn2c(Cc3ccccc3)c(-c3ccc(F)cc3)nc2c1", "activity change, negative = inhibition": "-13.8% (inactive)"},
      {"smiles": "Nc1ccc2c(c1)[nH]c(=O)c1cc(N)ccc12", "AC50": "13 µM (active)"},
      {"smiles": "CC(C)Cc1cc(C(=O)N2CCCC(CO)(Cc3ccc(F)cc3)C2)no1", "note": "(stereo not drawn)", "activity change, negative = inhibition": "1.04% (inactive)"},
      {"smiles": "COc1cccc(/C=C/c2onc(C)c2S(=O)(=O)N2CCC(C(=O)NC3CCCCCC3)CC2)c1", "activity change, negative = inhibition": "-2.75% (inactive)"},
      {"smiles": "Cc1nc(-c2ccccn2)nc(SCC(=O)c2ccc(F)cc2)c1Cl", "activity change, negative = inhibition": "-7.34% (inactive)"},
      {"smiles": "COc1ccc(NC(=O)c2cc(C)nc3ccccc23)c(OC)c1", "activity change, negative = inhibition": "-3.39% (inactive)"},
      {"smiles": "CCC(=O)Nc1ccc2c(c1)OC[C@H](C)N(C(=O)NC(C)C)C[C@H](C)[C@H](OC)CN(C)C2=O", "activity change, negative = inhibition": "-3.05% (inactive)"},
      {"smiles": "CNC(=O)C1Cc2c(-c3ccccc3Oc3ccccc3)ccnc2O1", "note": "(stereo not drawn)", "AC50": "> 39 µM (inactive)"},
      {"smiles": "Cc1cc(C)cc(N=C2NC(=O)CS2)c1", "activity change, negative = inhibition": "-5.57% (inactive)"},
      {"smiles": "Nc1ccc(Sc2ccc(N)cc2)cc1", "AC50": "3.22 µM (active)"},
      {"smiles": "CCOc1ccc(NC(=O)c2ccc(CC)s2)c([N+](=O)[O-])c1", "activity change, negative = inhibition": "-8.67% (inactive)"},
      {"smiles": "Cc1cccc(-c2n[nH]c(=S)n2/N=C/C=C/c2ccco2)c1", "activity change, negative = inhibition": "-2.11% (inactive)"},
      {"smiles": "O=C(CN1C(=O)CCC1=O)NNc1ccc2ccccc2c1", "AC50": "< 0.16 µM (active)"}
    ]}
  ]
}
